# Results taken from the supplement of paper PMC9694430.
# Assays:
# Experiment in all cases: thermal shift delta Tm vs DMSO control; higher = stronger stabilization (binding)
# Conditions in all cases: 12.5 µM; protein concentration 2 µM
# [1] = tested on: LOC_OS01G57100-cb003
# Procedure, shortened: (§1)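 Purified, E. coli-expressed rice kinase domain constructs were tested by differential scanning fluorimetry in 96-well plates: 19.5 μl of 2 μM kinase in 100 mM potassium phosphate pH 7.5, 150 mM NaCl, 10% glycerol, 5 × SYPRO Orange, plus compound in DMSO. Fluorescence was read from 25°C to 95°C at 0.05°C/s. Melting temperatures came from Boltzmann fits, and the shift is the triplicate mean relative to protein with DMSO alone.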
# [2] = tested on: LOC_OS01G60330-cb001
# Procedure, shortened: as §1
# [3] = tested on: LOC_OS01G60700-cb002
# Procedure, shortened: as §1
# [4] = tested on: LOC_OS01G63280-cb003
# Procedure, shortened: as §1
# [5] = tested on: LOC_OS01G67340-cb003
# Procedure, shortened: as §1
# [6] = tested on: LOC_OS01G70970-cb002
# Procedure, shortened: as §1
# [7] = tested on: LOC_OS02G07810-cb001
# Procedure, shortened: as §1
# [8] = tested on: LOC_OS02G08530-cb003
# Procedure, shortened: as §1
# [9] = tested on: LOC_OS02G14120-cb001
# Procedure, shortened: as §1
# [10] = tested on: LOC_OS02G17970-cb001
# Procedure, shortened: as §1
# [11] = tested on: LOC_OS02G45750-cb003
# Procedure, shortened: as §1
# [12] = tested on: LOC_OS02G54510-cb004
# Procedure, shortened: as §1
# [13] = tested on: LOC_OS03G04050-cb001
# Procedure, shortened: as §1
# [14] = tested on: LOC_OS03G12390-cb001
# Procedure, shortened: as §1
# [15] = tested on: LOC_OS03G27990-cb004
# Procedure, shortened: as §1
# [16] = tested on: LOC_OS03G50450-cb001
# Procedure, shortened: as §1
# [17] = tested on: LOC_OS03G50810-cb003
# Procedure, shortened: as §1
# [18] = tested on: LOC_OS04G35114-cb001
# Procedure, shortened: as §1
# [19] = tested on: T1, LOC_OS04G38480-cb003
# T1 sequence (whole entry): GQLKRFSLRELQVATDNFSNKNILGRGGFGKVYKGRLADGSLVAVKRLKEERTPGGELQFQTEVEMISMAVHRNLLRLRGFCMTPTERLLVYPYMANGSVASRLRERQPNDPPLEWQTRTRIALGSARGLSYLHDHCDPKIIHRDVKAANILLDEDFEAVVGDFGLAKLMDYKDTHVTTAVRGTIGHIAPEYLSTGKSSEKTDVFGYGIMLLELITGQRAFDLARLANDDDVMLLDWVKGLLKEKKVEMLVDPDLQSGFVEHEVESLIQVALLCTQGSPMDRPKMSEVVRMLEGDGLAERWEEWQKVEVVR
# Procedure, shortened: as §1
# [20] = tested on: T2, LOC_OS04G41100-cb001
# T2 sequence (whole entry): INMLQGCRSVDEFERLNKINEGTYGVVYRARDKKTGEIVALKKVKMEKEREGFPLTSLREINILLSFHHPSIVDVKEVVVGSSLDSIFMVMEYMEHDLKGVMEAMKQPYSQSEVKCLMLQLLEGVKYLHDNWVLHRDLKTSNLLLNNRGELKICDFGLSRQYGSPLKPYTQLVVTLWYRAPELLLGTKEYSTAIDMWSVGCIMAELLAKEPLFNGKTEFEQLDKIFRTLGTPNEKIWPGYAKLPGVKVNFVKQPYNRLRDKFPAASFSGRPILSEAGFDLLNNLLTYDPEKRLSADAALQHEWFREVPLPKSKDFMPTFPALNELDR
# Procedure, shortened: as §1
SMILES,thermal shift delta Tm [1] [°C],thermal shift delta Tm [2] [°C],thermal shift delta Tm [3] [°C],thermal shift delta Tm [4] [°C],thermal shift delta Tm [5] [°C],thermal shift delta Tm [6] [°C],thermal shift delta Tm [7] [°C],thermal shift delta Tm [8] [°C],thermal shift delta Tm [9] [°C],thermal shift delta Tm [10] [°C],thermal shift delta Tm [11] [°C],thermal shift delta Tm [12] [°C],thermal shift delta Tm [13] [°C],thermal shift delta Tm [14] [°C],thermal shift delta Tm [15] [°C],thermal shift delta Tm [16] [°C],thermal shift delta Tm [17] [°C],thermal shift delta Tm [18] [°C],thermal shift delta Tm [19] [°C],thermal shift delta Tm [20] [°C]
CN1CCN(c2ccc3nc(-c4c(N)c5c(F)cccc5[nH]c4=O)[nH]c3c2)CC1 [Dovitinib (TKI-258) Dilactic Acid],1.5,13.5,1.33,1.22,6.31,7.56,1.75,4.53,6.88,0.5,16.3,1.95,0.96,4.57,8.19,5.49,1.54,9.41,1.48,0.82
CN1c2ccccc2C(=O)Nc2cnc(Nc3ccc(N4CCC(O)CC4)cc3)nc21,0.2,1.06,0.97,2.56,1.01,2.61,0.39,0.74,11.1,0.53,5.71,2.78,0.24,2.56,1.24,-0.12,2.29,3.85,3.65,0.15
COc1cc(OC)c(/C=C/S(=O)(=O)Cc2ccc(OC)c(NCC(=O)O)c2)c(OC)c1,0.72,0.72,1.27,0.67,-0.23,-0.1,1.48,0.79,0.49,0.94,0.52,0.14,0.35,0.36,0.04,0.44,0.25,0.47,1.33,0.67
Cc1cc(Nc2cc(Cl)nc(Oc3ccc([N+](=O)[O-])cc3)n2)n[nH]1 [Autophinib],1.52,0.66,-0.44,0.94,0.51,1.07,-0.12,0.84,0.42,0.46,1.3,0.33,0.63,0.34,0.56,0.75,0.7,0.47,1.06,1.26
CCNc1nc(Nc2cc(F)c(C(=O)N3CCOCC3)cc2OC)ncc1C(F)(F)F,0.61,1.21,0.71,0.15,0.32,0.73,-0.04,1.3,0.5,0.54,1.06,0.23,0.41,0.25,0.28,0.95,0.82,1.17,1.15,0.43
Cc1ccccc1CN1C2=NCCN2C(=O)C2=C1CCN(Cc1ccccc1)C2 [TIC10 Analogue],1.53,0.24,1.04,0.12,-0.3,0.36,0.85,1.02,-0.11,0.86,-0.1,0.13,0.49,-0.16,0.09,0.31,0.21,0.79,0.2,0.45
CCCCCCCCCCCCCCCCOP(=O)([O-])OCC[N+](C)(C)C [Miltefosine],-11.3,-3.63,-6.31,-4.06,-4.33,-8.33,-3.73,-3.69,-6.59,-5.83,-1.69,-3.98,-6.02,-3.65,-2.36,-1.33,-3.31,-3.53,-0.41,-0.66
Cc1ccc(-n2nc(C(C)(C)C)cc2NC(=O)NCc2cc(F)ccc2Oc2ccc3c(cnn3CCO)c2)cc1 [Pexmetinib (ARRY-614)],1.23,2,0.83,6.58,0.87,0.6,0.69,0.78,4.57,1.52,0.81,2.56,0.65,1.05,0.31,0.02,0.36,0.41,1.51,1.43
C[C@H]1[C@H](C)CC[C@]2(C(=O)O)CC[C@]3(C)C(=CC[C@@H]4[C@@]5(C)C[C@@H](O)[C@H](O)[C@@](C)(CO)[C@@H]5CC[C@]43C)[C@H]12 [Asiatic Acid],2.35,0.45,0.54,-0.01,0.72,0.06,0.83,0.74,0.58,0.33,0.12,-0.04,0.11,-0.01,0.08,0.19,0.31,-0.09,0.96,0.3
Cc1[nH]nc2ccc(-c3cncc(OC[C@@H](N)Cc4ccccc4)c3)cc12,1.88,0.68,1.01,0.26,1.12,0.36,1.05,2.68,3.18,0.41,2.29,0.14,0.35,3.08,0.34,0.59,1.41,1.06,0.62,1.9
CC(C)NC(=O)COc1cccc(-c2nc(Nc3ccc4[nH]ncc4c3)c3ccccc3n2)c1,1.14,12.3,0.68,0.55,0.91,0.76,1.23,1.03,2.71,1.76,1.3,0.55,0.76,-0.25,0.71,0.77,0.84,1.5,1.83,0.68
O=c1cc(N2CCOCC2)oc2c1ccc1ccccc12,-0.21,-0.04,0.19,0.17,0.3,-0.28,0.45,0.22,1.47,0.01,0.57,0.45,0.58,1.07,0.27,0.43,0.29,0.64,2.01,0.31
O=C(Cc1ccc(-c2ccc(OCCN3CCOCC3)cc2)cn1)NCc1ccccc1,1.17,0.12,1.18,0.26,0.62,0.16,0.92,0.7,0.08,1.17,0.29,0.08,0.31,0.07,0.38,0.47,0.43,0.43,0.12,0.27
